Experimental data: PubChem BioAssay AID2568 (National Center for Advancing Translational Sciences (NCATS), 2010)
“And” between values parts separate entries of the source, which are not always exact repeats. Equal entries are not always repeated. Results filed as inconclusive are left out. The source made the active and inactive calls. Calls come from the whole dose curve.

target: Neuropeptide S receptor (Homo sapiens) (UniProt Q6W5P4); test: Confirmation Concentration-Response Assay for Antagonists of the Neuropeptide S Receptor: cAMP Signal Transduction, SAR for Probe; conditions: CHO-NPSR cells, cAMP TR-FRET, antagonist mode; series mostly up to 47.8 µM; activity change, negative = inhibition: at the top concentration
Sequence (Q6W5P4 whole entry, looked up): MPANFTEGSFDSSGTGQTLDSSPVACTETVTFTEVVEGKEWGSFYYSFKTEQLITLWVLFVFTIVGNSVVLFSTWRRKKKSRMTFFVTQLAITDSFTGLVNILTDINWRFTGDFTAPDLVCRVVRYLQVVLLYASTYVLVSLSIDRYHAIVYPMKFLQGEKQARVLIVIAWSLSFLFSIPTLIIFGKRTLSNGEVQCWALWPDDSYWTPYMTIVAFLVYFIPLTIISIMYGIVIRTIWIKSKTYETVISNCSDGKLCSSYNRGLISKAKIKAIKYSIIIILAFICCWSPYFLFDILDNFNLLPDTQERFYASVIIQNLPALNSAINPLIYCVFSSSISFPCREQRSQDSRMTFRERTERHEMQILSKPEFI
Excerpt: NIH Chemical Genomics Center [NCGC] NIH Molecular Libraries Probe Production centers Network [MLPCN] MLPCN Grant: X01-DA026210-01 Assay Submitter (PI): Heilig, Markus Alexander NCGC Assay Overview: Neuropeptide S receptor (NPSR), previously known as GPR154, is a recently de-orphanized G protein coupled receptor. Its endogenous ligand is the 20 amino acids peptide Neuropeptide S (NPS). […] NPS and its receptor are found in various tissues. Specifically they are highly expressed in brain areas that have been implicated in modulation of arousal, stress and anxiety. Central administration of NPS in mice produces an unusual profile of activity by inducing wakefulness and arousal, while at the same time suppressing anxiety. Therefore, NPSR may represent a novel drug target for the treatment of sleep and anxiety disorders. To identify NPSR antagonists, we developed a cell-based cAMP assay. NPS can stimulate the production of cAMP in Chinese hamster ovary cells stably expressing NPS receptor. This change in intracellular cAMP level can be detected by a homogeneous LANCE cAMP assay based on the TR-FRET (time resolved fluorescence resonance energy transfer) between a europium-labeled cAMP tracer complex and a cAMP-specific antibody labeled with Alexa Fluor 647. The europium-labeled cAMP tracer complex is formed by the tight interaction between Biotin-cAMP (b-cAMP) and streptavidin labeled with Europium-W8044 chelate (Eu-SA). Light pulse at 320 nm excites the europium of the cAMP tracer and the energy emitted is transferred to the Alexa molecule bound to the cAMP antibody, generating a TR-FRET signal at 665 nm. Residual energy from the europium will produce a light at 620 nm. The native unlabeled cAMP from cell lysates competes with the europium-cAMP tracer for antibody binding and reversely reduces the emission signal of Alexa by interrupting FRET between the two labeled molecules. Both emission signals from the FRET donor (620 nm) and the acceptor (665 nm) can be detected by a plate reader in the TRF mode. Expression of result in fluorescence ratio (665 nm/620 nm) helps to normalize differences due to cell density and reagent dispensing. This assay was successfully optimized to a 1536-well plate format. Select compounds from the primary screen (AID 1461) were chosen for confirmation based on potency, efficacy, SAR, and activity across other assays in PubChem and at NCGC. Other compounds are analogs of active compounds from the primary screen.
NCGC Assay Protocol Summary: A Chinese hamster ovary (CHO) cell line stably expressing the NPS receptor (CHO-NPSR) was obtained from Dr. Heilig lab at NIAAA and maintained in F-12 Kaighn's media (Invitrogen, Carlsbad, CA, 21127) supplemented with 10 % FBS, 100 units/ml penicillin, 100 ug/ml streptomycin and 250 ug/ml geneticin at 37C, 5% CO2 in a humidified atmosphere. Before the assay, aliquots of cells were frozen and stored at -135C. The assay was performed in 1536-well format. Data are reported for both the ratio of the two emission wavelengths, and also for the component 'donor' channel, Em2=620. […] IC50 values were determined from concentration-response data modeled with the standard Hill equation. NPS 1536-well assay protocol: (1) Fresh or frozen CHO-NPSR cells were suspended in F-12 Kaighn's media supplemented with 10 % FBS, 100 units/ml penicillin and 100 ug/ml streptomycin. Cells were plated at 4 ul/well (1200 cells) to white, tissue culture treated 1536-well plates, and then cultured at 37C, 5 % CO2 for 16 to 30 hours. (2) Add 23 nl/well of compound in DMSO solution. The final titration for each compound was between 0.6 nM and 46 uM. (3) Add 1 ul of stimulation reagent (1X HBSS buffer, 5 mM HEPES, 0.1% BSA, 500 uM RO-201724 (Sigma-Aldrich, B8279), 1.5% Alexa 647-labeled anti-cAMP antibody (from Perkin Elmer), 100 nM NPS) (4) Incubation at 37C, 5 % CO2 for 60 min. (5) Add 1 ul/well detection reagent. […]

Row | Structure (SMILES) | Potency | activity change, negative = inhibition
1 | S=P(c1ccccc1)(c1ccccc1)c1c(-c2ccccc2)[nH]c2ccccc12 | 31.5 µM (active) | –
2 | Cc1nc2ccccn2c1P(=S)(c1ccccc1)c1ccccc1 | 25 µM (active) | –
3 | Cc1c(P(=S)(c2ccccc2)c2ccccc2)[n+]2ccccc2n1CCc1ccccc1 | 2.5 µM (active) | –
4 | Cn1c(-c2ccccc2)c(P(=S)(c2ccccc2)c2ccccc2)c2ccccc21 | – | -21% (inactive)
5 | Cc1[nH]c2ccccc2c1P(=S)(c1ccccc1)c1ccccc1 | 39.7 µM (active) | –
6 | S=P(c1ccccc1)(c1ccccc1)c1c[n+](Cc2ccccc2)c2ccccn12 | 9.96 µM (active) | –
7 | Cc1c(P(=S)(c2ccccc2)c2ccccc2)[n+]2ccccc2n1Cc1ccccc1 | 1.99 µM (active) | –
8 | Cc1c(P(=S)(c2ccccc2)c2ccccc2)[n+]2ccccc2n1C | 2.23 µM (active) and 4.87 µM (active) | –
9 | Cc1c(P(=S)(c2ccccc2)c2ccccc2)[n+]2ccccc2n1CCCc1ccccc1 | 0.772 µM (active) | –
10 | Cc1c(P(=S)(c2ccccc2)c2ccccc2)c2ccccc2n1C | 31.5 µM (active) | –
11 | Cc1c(P(=S)(c2ccccc2)c2ccccc2)[n+]2ccccc2n1C/C=C/c1ccccc1 | 0.387 µM (active) | –
